# Measured values taken from PubChem BioAssay (Tox21).
# Results filed as inconclusive are left out. Activity calls are given as the source filed them. The call rests on the fitted dose curve; in most records, active means well fitted cell-killing curve with a large enough effect in the repeat runs; inconclusive means weak or mixed curves; inactive means no such curve, though single readings can be large or run the other way.
# Experiment: qHTS assay to identify small molecule agonists of the peroxisome proliferator-activated receptor delta (PPARd) signaling pathway - cell viability counter screen (AID 743211); further: nearly all actives have a fitted effect of over 55% in size
# Conditions: PPARd-bla HEK293H viability, CellTiter-Glo luminescence, 17 h; series mostly up to 62.6 µM; activity change, negative = cytotoxicity: at the top concentration
# From the text: U.S. Tox21 Program National Center for Advancing Translational Sciences [NCATS] NIH Chemical Genomics Center [NCGC] U.S. Environmental Protection Agency [EPA] National Institutes of Environmental Health Sciences [NIEHS] National Toxicology Program [NTP] U.S. Food and Drug Administration [FDA] Tox21 Assay Overview: The peroxisome proliferator-activated receptors (PPARs) are lipid-activated transcription factors of the nuclear receptor superfamily with three distinct subtypes namely PPAR alpha, PPAR delta (PPARd) and PPAR gamma. All these subtypes heterodimerizes with Retinoid X receptor (RXR) and have different physiological functions. […] To identify the compounds that activate PPAR-delta signaling, GeneBLAzer PPAR delta UAS-bla HEK293H cell line (Invitrogen, Carlsbad, CA, USA) containing a beta-lactamase reporter gene under the control of an Upstream Activator Sequence (UAS) was used to screen the Tox21 compound library. The cytotoxicity of the Tox21 compound library against the PPARd-bla cell line was tested in parallel by measuring the cell viability using CellTiter-Glo assay (Promega, Madison, WI) in the same wells.
# Tox21 Assay Protocol Summary: PPARd-bla cells were dispensed at 3000 cells/6uL/well in 1536-well black wall/clear bottom plates using a Multidrop Combi (Thermo Fisher Scientific, Waltham, MA) dispenser. After the assay plates were incubated at 37 C and 5% CO2 for 5 h, 23 nL of compounds dissolved in DMSO, positive controls or DMSO only was transferred to the assay plate by a Pintool station (Kalypsys, San Diego, CA). The assay plates were incubated at 37C for 17 h. After 1 uL of LiveBLAzerTM B/G FRET substrate was added using a Bioraptr Flying Reagent Dispenser (FRD) workstation (Beckman Coulter, Indianapolis, IN, USA), the plates were incubated at room temperature for 2 h, and fluorescence intensity was measured by an Envision plate reader (PerkinElmer, Shelton, CT). For cell viability readout that measures cytotoxicity, 3 ul/well of CellTiter-Glo reagent was added into the assay plates using a Bioraptr FRD. After 30 min incubation at room temperature, the luminescence intensity in the plates was measured using a ViewLux plate reader (PerkinElmer).
# On the % scale 0 is the no-effect control and ±100 the full control effect.
row,SMILES,"activity change, negative = cytotoxicity"
1,CC(=O)N(CC(O)CO)c1c(I)c(C(=O)NCCO)c(I)c(C(=O)NCC(O)CO)c1I (stereo not given),6.61% (inactive)
2,CCCCCCCCS(=O)(=O)Cl,-0.856% [at 81.1 µM] (inactive)
3,CC(C(=O)O)c1ccc(CC2CCCC2=O)cc1 (stereo not given),0.437% (inactive)
4,C=CCS(=O)(=O)O,3.06% (inactive)
5,NS(=O)(=O)c1cc2c(cc1Cl)NC(C1CC3C=CC1C3)NS2(=O)=O (stereo not given),-21.2% (inactive)
6,O=C(O)CCCc1ccccc1,0.692% (inactive)
7,CCCCCOC(=O)CCCCC,1.8% (inactive)
8,COc1ccc2c(c1)c(CC(=O)OCC(=O)O)c(C)n2C(=O)c1ccc(Cl)cc1,-1.23% (inactive)
9,CCCCCCCCCCCCCC=O,7.31% [at 5.95 µM] (inactive)
10,O=C(CCCN1CCN(c2ccccn2)CC1)c1ccc(F)cc1,-1.97% (inactive)
11,CC(C)NCCCC1(C(N)=O)c2ccccc2-c2ccccc21,0.452% (inactive)
12,COc1ccc(CCN(C)CCCC(C#N)(c2cc(OC)c(OC)c(OC)c2)C(C)C)cc1OC (stereo not given),-4.84% (inactive)
13,Cn1cc(S(C)=O)c(=O)c2ccc(F)cc21 (stereo not given),7.43% (inactive)
14,OC1CCCCC1c1ccccc1 (stereo not given),-10.5% (inactive)
15,N=C(N)c1ccccc1,3.06% (inactive)
16,Cc1c(O)cccc1O,0.42% [at 81.1 µM] (inactive)
17,CCOC(=O)Nc1ccc(NCc2ccc(F)cc2)nc1N,-11.4% (inactive)
18,CCCCCCOC(=O)CCCCC(=O)OCCCCCC,6.87% (inactive)
19,Cc1[nH]c(=O)c(C#N)cc1-c1ccc2nccn2c1,5.59% (inactive)
20,Cc1ccc(=O)n(-c2ccccc2)c1,6.58% (inactive)

row,SMILES,"activity change, negative = cytotoxicity"
1,CCOC(=O)[C@H](CCc1ccccc1)N[C@@H](C)C(=O)N1[C@H](C(=O)O)C[C@@H]2CCC[C@@H]21,-3.64% (inactive)
2,NS(=O)(=O)c1cc(C(=O)NN2C[C@H]3[C@H]4CCC(C4)[C@H]3C2)ccc1Cl,-9.34% (inactive)
3,O=C(O)Cc1ccc(CCNS(=O)(=O)c2ccc(Cl)cc2)cc1,-15.2% (inactive)
4,C=C(C)C(=O)OCCCCCCCC(C)C,6.34% [at 81.1 µM] (inactive)
5,CC(C)(C)c1nnc(NS(=O)(=O)c2ccccc2)s1,0.034% (inactive)
6,NC(=O)Nc1ccccc1,4.66% (inactive)
7,Cc1ccc(C#N)cc1,9.91% (inactive)
8,CN1CC(=O)NC1=N,4.49% (inactive)
9,O=C(O)CN(CCOCCOCCN(CC(=O)O)CC(=O)O)CC(=O)O,8.22% [at 0.55 µM] (inactive)
10,Nc1c[n+](N2CCOCC2)no1,-0.737% (inactive)
11,CCOC(=O)c1cccc(N)c1,-3.16% (inactive)
12,CCc1cccc2c(CCO)c[nH]c12,3.05% (inactive)
13,CCCCCCCCCCCCCCCCC,13.5% (inactive)
14,O=C1CCCN1C1CCCCC1,-14.9% (inactive)
15,C[N+](C)(C)CCCCCC[N+](C)(C)C,-0.38% (inactive)
16,CC(=O)CC(C)C,0.809% (inactive)
17,c1cnc(N2CCN(Cc3ccc4c(c3)OCO4)CC2)nc1,10.1% (inactive)
18,CN1CCCC1,-5.65% (inactive)
19,CCCN1CCCC[C@H]1C(=O)Nc1c(C)cccc1C,7.84% (inactive)
20,CCCCC(CC)COC(=O)c1ccccc1O (stereo not given),5.78% (inactive)
